Source: the supplement of paper PMC11732987, “Enantioselective OTUD7B fragment discovery through chemoproteomics screening and high-throughput optimisation” (Communications Chemistry, 2025)

Tests used:
Assay in all cases: log2 ratio of Biotin-Ahx-Ub-VS probe labelling (fragment/DMSO); higher = less target engagement (more negative = stronger competition), active = hit call of the paper (q ≤ 0.05, log2 ratio ≤ -1)
Conditions in all cases: compound concentration: 200 uM; treatment time: 3 h
USP42 = target: T1, USP42 (UniProt Q9H9J4)
T1 sequence (whole entry): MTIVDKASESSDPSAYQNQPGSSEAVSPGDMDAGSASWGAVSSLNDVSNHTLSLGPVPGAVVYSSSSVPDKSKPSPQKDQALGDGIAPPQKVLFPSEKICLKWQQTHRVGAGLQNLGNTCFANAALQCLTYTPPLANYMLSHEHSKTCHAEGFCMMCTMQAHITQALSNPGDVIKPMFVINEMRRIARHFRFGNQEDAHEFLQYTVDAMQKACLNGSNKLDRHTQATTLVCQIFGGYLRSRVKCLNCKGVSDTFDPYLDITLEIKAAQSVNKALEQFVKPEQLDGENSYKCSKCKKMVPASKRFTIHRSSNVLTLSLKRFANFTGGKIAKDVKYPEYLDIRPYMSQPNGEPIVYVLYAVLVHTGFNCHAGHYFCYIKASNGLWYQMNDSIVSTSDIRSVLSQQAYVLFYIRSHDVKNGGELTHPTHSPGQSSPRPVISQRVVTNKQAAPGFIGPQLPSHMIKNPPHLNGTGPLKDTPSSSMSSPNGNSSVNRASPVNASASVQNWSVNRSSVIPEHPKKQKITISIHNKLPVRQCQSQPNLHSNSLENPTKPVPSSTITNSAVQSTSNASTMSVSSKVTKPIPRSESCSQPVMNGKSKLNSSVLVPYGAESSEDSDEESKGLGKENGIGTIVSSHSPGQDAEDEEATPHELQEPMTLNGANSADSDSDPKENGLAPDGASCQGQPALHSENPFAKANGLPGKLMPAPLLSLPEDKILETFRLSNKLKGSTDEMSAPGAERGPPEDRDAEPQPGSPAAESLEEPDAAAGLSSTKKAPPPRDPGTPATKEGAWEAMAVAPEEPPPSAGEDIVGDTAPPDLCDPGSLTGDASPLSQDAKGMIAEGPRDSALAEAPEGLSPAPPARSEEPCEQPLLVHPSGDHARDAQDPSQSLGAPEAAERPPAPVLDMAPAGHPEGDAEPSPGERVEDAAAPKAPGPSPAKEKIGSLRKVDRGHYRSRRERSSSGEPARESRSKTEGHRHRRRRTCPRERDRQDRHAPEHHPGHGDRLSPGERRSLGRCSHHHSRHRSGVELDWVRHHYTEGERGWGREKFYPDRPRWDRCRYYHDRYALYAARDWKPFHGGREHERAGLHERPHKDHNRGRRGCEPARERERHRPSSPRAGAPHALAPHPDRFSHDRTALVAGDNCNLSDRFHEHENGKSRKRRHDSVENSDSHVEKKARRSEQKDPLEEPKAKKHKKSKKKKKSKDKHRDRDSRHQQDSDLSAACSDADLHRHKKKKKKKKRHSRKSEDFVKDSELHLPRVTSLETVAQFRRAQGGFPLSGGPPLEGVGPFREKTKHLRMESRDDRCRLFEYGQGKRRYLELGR
Procedure, shortened: (§1)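 HEK293T lysate (495 µg per sample, in Tris/CHAPS/IGEPAL buffer with protease inhibitors) was exposed in triplicate for 3 h to fragment at 200 µM or to vehicle, then to Biotin-Ahx-Ub-VS at 0.5 µM final for 1 h. Labelled DUBs were enriched on NeutrAvidin, digested with LysC and trypsin, and analysed by diaPASEF LC-MS/MS. Spectronaut label-free quantities were normalised to the global median, and values are average log2 ratios of fragment over vehicle from an unpaired t-test. Only proteins with ≥2 unique peptides were used.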

USP46 = USP46 (UniProt P62068)
Sequence of USP46 (P62068 whole entry): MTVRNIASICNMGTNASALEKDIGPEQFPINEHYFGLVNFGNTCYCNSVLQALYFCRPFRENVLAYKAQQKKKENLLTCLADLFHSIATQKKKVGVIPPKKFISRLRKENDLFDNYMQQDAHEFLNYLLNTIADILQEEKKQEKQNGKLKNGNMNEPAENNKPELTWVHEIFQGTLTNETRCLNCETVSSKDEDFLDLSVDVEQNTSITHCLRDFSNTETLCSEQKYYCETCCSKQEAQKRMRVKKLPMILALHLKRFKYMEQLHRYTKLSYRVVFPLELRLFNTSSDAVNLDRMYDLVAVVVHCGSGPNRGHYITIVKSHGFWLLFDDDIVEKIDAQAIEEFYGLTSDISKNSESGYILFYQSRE
Procedure, shortened: as §1

USP47 = target: T2, USP47 (UniProt Q96K76)
T2 sequence (whole entry): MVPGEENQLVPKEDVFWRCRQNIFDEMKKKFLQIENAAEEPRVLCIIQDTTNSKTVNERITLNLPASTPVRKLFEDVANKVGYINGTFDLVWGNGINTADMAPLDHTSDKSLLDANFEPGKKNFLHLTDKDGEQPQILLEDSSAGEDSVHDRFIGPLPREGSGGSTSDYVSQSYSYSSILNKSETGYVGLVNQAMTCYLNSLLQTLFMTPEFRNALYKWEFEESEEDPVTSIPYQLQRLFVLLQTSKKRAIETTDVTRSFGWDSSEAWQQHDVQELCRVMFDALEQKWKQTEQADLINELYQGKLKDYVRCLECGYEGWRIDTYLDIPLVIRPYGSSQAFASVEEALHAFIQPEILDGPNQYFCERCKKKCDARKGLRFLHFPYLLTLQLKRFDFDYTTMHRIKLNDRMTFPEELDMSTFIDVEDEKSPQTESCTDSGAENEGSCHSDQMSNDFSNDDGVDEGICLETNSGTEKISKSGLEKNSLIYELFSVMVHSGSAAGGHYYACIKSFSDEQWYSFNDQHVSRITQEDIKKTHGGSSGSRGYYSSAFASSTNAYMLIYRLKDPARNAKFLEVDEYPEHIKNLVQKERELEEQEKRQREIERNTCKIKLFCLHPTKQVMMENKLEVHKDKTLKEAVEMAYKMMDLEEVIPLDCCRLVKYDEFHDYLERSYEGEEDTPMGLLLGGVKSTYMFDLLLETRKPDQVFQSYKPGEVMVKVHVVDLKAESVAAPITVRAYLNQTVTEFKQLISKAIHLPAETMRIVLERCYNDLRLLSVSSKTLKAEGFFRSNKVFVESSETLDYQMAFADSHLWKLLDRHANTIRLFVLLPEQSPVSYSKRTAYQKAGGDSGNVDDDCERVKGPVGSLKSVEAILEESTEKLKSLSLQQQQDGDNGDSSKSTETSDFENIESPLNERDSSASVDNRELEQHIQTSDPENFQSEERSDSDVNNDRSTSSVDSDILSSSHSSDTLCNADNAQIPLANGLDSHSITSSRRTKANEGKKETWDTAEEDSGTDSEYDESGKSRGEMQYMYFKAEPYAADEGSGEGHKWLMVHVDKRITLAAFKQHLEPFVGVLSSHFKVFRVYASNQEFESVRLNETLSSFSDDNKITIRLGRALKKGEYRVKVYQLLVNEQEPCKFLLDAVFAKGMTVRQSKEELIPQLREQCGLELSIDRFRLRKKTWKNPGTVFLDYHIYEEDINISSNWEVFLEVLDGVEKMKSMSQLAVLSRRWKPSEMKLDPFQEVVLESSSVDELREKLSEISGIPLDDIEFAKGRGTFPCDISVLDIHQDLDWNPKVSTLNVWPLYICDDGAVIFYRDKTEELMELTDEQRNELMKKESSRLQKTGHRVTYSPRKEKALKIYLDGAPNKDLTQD
Procedure, shortened: as §1

USP48 = target: T3, USP48 (UniProt Q86UV5)
T3 sequence (whole entry): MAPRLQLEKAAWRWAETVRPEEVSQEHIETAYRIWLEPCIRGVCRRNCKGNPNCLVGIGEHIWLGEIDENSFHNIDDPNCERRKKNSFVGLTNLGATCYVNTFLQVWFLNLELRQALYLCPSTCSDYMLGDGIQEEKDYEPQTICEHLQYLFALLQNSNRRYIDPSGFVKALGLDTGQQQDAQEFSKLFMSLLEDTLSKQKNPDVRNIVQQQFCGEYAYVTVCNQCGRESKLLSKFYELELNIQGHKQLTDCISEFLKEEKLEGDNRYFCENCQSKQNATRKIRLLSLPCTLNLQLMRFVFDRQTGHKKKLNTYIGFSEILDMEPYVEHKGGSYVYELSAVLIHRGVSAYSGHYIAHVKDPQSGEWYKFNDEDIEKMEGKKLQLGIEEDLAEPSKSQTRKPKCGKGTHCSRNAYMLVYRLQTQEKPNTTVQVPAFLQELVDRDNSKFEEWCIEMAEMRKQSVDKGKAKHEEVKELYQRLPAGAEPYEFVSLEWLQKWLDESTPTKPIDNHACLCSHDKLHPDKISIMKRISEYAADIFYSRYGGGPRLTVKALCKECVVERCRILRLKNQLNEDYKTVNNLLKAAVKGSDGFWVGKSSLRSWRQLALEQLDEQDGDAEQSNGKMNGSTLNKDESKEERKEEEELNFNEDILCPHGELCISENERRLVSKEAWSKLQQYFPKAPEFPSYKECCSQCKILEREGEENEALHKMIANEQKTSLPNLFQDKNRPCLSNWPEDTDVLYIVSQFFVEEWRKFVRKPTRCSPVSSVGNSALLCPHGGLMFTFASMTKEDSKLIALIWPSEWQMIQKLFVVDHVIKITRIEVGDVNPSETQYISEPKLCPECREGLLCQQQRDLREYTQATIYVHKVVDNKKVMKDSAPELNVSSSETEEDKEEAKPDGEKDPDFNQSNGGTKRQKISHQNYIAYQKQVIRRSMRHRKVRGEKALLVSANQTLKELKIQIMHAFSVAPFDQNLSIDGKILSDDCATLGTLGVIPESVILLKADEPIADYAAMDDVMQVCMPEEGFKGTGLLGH
Procedure, shortened: as §1

USP5 = target: T4, USP5 (UniProt P45974)
T4 sequence (whole entry): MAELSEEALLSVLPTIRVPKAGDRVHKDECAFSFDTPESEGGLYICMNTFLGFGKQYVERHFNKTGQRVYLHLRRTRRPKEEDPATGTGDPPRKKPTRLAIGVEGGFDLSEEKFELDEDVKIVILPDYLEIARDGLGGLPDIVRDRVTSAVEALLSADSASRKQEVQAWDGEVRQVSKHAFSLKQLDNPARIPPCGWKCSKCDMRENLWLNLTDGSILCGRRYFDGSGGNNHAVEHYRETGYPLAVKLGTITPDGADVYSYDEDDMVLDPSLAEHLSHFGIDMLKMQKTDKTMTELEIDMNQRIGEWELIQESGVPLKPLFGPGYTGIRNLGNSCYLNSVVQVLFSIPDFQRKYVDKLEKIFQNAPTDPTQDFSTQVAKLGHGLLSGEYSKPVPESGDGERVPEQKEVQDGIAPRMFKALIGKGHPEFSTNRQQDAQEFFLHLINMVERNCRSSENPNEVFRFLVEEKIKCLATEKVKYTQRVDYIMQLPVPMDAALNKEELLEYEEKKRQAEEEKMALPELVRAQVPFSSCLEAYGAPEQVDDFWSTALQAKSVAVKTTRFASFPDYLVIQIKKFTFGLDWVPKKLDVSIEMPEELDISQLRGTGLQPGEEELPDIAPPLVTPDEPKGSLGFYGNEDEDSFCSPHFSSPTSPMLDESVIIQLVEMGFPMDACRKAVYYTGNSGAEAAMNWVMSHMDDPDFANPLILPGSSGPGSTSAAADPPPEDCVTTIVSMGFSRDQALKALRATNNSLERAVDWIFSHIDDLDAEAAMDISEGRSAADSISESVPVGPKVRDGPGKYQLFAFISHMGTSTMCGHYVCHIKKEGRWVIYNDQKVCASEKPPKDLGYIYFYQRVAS
Procedure, shortened: as §1

USP54 = USP54 (UniProt Q70EL1)
Sequence of USP54 (Q70EL1 whole entry): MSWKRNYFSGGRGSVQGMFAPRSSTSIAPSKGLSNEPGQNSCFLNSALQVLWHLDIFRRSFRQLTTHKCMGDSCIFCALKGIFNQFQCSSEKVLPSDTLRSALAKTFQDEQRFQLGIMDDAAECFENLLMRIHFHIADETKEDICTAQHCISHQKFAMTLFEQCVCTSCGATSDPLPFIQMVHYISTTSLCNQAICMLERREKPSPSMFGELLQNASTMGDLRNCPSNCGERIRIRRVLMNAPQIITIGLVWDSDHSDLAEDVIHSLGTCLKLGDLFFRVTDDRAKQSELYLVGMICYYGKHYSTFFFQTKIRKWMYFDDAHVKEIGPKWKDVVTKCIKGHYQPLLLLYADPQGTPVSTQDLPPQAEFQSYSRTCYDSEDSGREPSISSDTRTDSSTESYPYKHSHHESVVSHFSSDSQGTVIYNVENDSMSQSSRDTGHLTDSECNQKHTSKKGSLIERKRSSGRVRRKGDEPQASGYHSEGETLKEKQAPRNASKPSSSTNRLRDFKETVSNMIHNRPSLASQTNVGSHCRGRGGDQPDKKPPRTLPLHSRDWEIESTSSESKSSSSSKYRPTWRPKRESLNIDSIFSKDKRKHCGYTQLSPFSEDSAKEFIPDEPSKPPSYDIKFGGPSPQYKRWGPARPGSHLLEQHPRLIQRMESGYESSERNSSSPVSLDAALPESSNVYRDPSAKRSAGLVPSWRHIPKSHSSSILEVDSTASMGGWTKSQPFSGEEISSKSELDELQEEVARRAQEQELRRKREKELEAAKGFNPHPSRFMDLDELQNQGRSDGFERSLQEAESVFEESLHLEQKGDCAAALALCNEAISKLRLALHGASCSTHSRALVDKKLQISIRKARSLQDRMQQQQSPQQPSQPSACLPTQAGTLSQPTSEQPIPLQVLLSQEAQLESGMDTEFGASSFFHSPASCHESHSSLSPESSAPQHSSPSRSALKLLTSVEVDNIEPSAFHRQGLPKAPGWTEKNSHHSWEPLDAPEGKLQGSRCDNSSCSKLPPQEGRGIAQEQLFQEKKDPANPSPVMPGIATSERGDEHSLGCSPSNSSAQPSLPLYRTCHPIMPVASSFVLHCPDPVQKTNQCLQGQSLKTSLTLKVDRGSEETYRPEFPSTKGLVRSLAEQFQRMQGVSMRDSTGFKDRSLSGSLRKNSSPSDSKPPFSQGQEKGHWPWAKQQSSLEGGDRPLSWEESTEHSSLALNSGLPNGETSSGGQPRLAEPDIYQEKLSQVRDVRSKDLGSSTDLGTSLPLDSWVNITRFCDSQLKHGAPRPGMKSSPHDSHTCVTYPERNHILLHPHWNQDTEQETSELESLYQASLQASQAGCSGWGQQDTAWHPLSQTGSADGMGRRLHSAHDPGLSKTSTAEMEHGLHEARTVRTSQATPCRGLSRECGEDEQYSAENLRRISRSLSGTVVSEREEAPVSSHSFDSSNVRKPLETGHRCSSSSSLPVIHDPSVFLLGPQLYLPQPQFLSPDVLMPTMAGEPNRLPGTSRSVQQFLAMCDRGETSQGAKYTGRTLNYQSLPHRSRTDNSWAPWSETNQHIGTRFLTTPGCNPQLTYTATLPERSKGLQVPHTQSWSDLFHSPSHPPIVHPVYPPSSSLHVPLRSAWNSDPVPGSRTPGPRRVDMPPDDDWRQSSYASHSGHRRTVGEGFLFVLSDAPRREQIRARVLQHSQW
Procedure, shortened: as §1

USP7 = USP7 (UniProt Q93009)
Sequence of USP7 (Q93009 whole entry, looked up): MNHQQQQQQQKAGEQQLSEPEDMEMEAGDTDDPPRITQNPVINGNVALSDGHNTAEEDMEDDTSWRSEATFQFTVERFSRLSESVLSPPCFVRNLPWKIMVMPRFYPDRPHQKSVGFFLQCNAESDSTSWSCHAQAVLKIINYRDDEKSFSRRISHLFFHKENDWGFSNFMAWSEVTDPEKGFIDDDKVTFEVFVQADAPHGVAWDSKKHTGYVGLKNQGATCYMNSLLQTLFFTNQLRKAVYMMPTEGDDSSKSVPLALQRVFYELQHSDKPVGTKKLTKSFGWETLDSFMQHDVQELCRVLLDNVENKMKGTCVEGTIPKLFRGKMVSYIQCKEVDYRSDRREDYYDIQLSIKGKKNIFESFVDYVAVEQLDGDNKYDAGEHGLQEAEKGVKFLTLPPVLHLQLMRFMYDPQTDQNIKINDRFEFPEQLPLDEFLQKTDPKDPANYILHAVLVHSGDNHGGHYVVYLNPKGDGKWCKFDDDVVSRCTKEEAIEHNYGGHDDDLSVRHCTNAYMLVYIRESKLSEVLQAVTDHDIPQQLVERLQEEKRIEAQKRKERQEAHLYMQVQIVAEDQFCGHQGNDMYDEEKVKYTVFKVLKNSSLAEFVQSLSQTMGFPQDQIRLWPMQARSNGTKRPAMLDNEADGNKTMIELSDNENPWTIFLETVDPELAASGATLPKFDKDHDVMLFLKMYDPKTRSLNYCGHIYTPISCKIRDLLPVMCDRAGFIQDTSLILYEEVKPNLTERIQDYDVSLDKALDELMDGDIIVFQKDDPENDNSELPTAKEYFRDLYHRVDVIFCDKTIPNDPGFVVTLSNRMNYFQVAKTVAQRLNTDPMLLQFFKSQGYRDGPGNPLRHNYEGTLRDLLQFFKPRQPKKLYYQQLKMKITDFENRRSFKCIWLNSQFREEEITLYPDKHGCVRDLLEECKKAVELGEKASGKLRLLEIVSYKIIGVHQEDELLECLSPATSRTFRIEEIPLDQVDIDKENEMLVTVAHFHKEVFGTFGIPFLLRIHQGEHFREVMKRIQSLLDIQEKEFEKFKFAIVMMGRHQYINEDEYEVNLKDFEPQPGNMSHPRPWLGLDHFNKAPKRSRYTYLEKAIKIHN
Procedure, shortened: as §1

USP8 = target: T5, USP8 (UniProt P40818)
T5 sequence (whole entry): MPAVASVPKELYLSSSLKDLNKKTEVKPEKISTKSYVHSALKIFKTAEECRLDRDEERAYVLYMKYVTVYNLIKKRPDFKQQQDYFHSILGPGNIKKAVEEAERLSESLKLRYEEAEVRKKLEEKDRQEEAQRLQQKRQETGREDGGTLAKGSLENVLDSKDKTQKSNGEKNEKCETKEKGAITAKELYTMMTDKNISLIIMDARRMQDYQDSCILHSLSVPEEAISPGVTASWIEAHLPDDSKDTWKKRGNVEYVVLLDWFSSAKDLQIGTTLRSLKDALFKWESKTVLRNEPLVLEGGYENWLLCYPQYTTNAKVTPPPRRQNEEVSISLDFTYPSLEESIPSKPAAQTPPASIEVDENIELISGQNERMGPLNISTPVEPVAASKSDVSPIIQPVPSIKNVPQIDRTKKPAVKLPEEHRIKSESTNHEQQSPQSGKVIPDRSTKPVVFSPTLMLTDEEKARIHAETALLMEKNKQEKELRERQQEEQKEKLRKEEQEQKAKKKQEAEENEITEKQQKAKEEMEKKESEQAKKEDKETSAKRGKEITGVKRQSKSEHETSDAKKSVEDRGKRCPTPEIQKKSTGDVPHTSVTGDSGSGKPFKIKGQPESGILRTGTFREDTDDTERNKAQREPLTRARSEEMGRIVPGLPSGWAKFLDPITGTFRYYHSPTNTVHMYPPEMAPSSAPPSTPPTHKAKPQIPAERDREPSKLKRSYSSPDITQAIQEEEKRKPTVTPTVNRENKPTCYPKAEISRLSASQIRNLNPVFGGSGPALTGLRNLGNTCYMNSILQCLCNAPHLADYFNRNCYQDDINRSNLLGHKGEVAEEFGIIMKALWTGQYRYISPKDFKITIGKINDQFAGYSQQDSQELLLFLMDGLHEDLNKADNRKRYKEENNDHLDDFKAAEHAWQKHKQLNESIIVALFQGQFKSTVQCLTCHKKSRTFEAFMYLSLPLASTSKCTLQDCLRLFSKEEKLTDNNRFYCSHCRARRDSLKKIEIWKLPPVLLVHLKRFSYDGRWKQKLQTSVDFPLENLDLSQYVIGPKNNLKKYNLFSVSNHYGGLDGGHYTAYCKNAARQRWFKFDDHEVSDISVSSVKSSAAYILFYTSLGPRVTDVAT
Procedure, shortened: as §1

Measured: log2 ratio of Biotin-Ahx-Ub-VS probe labelling

CS(=O)(=O)c1ccc(NC(=O)CCl)cc1
inactive: USP42 0.0549 | USP46 0.119 | USP47 -0.0487 | USP48 -0.946 | USP5 0.0085 | USP54 0.431 | USP7 -0.156 | USP8 0.012
